Here are results for 9 compounds from PubChem BioAssay (EPA / NIEHS).

The target of experiment [1] is human Vascular Endothelial Growth Factor Receptor 2 (VEGFR2), KDR (gene 3791) (UniProt P35968). As to the kind of experiment: NVS_ENZ_hVEGFR2: NovaScreen (NVS) Enzymatic Assay for human Vascular Endothelial Growth Factor Receptor 2 (VEGFR2) (AID 2283230). The procedure, abridged: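 Cell-free recombinant VEGFR2 kinase, fluorescent substrate with electrophoretic mobility-shift separation; read 1 h after dosing. Screened at 25 uM in duplicate, hits to concentration-response up to 50 uM; loss-of-signal versus DMSO.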
Sequence of human Vascular Endothelial Growth Factor Receptor 2 (VEGFR2), KDR (gene 3791) (P35968 whole entry, looked up): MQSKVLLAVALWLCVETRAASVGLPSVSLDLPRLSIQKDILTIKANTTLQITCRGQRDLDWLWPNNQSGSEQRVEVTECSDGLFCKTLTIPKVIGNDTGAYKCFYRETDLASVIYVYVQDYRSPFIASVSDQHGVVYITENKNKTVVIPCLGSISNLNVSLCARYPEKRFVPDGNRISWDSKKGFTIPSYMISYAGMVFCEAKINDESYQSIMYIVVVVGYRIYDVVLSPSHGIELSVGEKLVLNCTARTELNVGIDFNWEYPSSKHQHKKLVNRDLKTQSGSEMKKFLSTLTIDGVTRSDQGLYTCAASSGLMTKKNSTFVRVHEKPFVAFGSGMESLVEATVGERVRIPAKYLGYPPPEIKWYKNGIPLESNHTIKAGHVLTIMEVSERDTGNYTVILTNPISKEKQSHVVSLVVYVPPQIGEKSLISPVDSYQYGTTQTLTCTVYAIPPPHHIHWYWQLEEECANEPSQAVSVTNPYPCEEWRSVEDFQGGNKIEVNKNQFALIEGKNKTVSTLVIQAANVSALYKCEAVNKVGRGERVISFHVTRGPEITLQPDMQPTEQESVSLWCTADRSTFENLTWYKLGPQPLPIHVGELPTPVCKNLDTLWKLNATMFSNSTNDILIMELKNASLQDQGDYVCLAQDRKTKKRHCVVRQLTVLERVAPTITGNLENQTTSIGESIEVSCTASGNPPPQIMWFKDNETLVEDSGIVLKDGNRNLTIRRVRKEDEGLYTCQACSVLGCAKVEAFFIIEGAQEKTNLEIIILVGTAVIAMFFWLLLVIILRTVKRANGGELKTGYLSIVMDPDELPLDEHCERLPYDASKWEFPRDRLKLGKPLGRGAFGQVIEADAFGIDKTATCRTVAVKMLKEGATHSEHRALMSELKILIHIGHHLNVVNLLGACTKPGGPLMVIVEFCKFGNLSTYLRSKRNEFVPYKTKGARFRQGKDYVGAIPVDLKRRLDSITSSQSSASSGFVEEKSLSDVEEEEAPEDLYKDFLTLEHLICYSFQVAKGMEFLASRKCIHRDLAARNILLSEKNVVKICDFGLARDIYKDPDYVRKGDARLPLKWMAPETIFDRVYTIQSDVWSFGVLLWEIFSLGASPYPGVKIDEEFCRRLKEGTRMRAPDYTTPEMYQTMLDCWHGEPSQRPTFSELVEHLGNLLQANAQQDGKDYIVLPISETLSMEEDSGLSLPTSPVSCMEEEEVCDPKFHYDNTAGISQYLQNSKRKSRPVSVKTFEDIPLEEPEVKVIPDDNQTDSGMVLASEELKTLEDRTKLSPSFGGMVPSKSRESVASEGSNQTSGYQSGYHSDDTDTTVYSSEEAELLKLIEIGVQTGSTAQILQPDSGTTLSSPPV

Experiment [2] has as its target bovine Dopamine Receptor (DR), Non-selective Binding, DRD1 (gene 281125) (UniProt Q95136). The experiment can be described thus: NVS_GPCR_bDR_NonSelective: NovaScreen (NVS) G Protein-Coupled Receptor Assay for bovine Dopamine Receptor (DR), Non-selective Binding (AID 2283241). The procedure, abridged:
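Bovine striatal membranes; radioligand displacement read by filtration and scintillation counting 1 h after dosing, loss of signal vs DMSO. Screened in duplicate at 25 uM, then concentration-response for hits.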

Experiment [3] in a line: NVS_GPCR_bNPY_NonSelective: NovaScreen (NVS) G Protein-Coupled Receptor Assay for bovine Neuropeptide Y (NPY) Receptor, Non-selective Binding (AID 2283245). The procedure, abridged:
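Bovine hippocampal membranes incubated 1 hour with radioligand and test chemical. Bound ligand measured by filter-based scintillation counting. Single-concentration screen at 25 uM in duplicate, then concentration-response up to 50 uM.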

Experiment [4] deals with human Serotonin, 5-Hydroxytryptamine Receptor 2A (5HT2A), HTR2A (gene 3356) (UniProt P28223). As to the kind of experiment: NVS_GPCR_h5HT2A: NovaScreen (NVS) G Protein-Coupled Receptor Assay for human Serotonin, 5-Hydroxytryptamine Receptor 2A (5HT2A) (AID 2283249). The procedure, abridged: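 Human cortex membranes, cell-free radioligand binding; filter-based scintillation read 1.5 h after dosing. Duplicate screen at 25 uM first; displacement of specific binding (loss of signal) versus DMSO.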
Sequence of human Serotonin, 5-Hydroxytryptamine Receptor 2A (5HT2A), HTR2A (gene 3356) (P28223 whole entry, looked up): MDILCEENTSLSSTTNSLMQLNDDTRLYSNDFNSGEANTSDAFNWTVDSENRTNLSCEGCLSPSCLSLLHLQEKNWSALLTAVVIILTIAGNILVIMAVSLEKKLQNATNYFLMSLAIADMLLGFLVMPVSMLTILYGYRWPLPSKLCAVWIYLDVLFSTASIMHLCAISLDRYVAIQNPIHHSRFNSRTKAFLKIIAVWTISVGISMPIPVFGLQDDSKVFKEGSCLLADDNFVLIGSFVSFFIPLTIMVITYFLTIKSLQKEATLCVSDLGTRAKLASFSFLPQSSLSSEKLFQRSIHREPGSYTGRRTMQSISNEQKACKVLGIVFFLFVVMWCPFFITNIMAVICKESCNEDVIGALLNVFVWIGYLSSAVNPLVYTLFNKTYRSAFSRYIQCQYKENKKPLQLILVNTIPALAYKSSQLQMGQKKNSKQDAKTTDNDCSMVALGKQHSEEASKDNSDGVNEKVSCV

The test system of experiment [5] is guinea pig Muscarinic, Peripheral (Mperiperal) Receptor, Non-selective Binding, gene 100379235. The experiment can be described thus: NVS_GPCR_gMPeripheral_NonSelective: NovaScreen (NVS) G Protein-Coupled Receptor Assay for guinea pig Muscarinic, Peripheral (Mperiperal) Receptor, Non-selective Binding (AID 2283250). The procedure, abridged: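 Guinea pig bladder membranes, radioligand binding read 1 h after dosing by filter scintillation counting; loss of signal vs DMSO. Primary duplicate screen at 25 uM, then concentration-response up to 50 uM.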

Experiment [6] addresses human Serotonin, 5-Hydroxytryptamine Receptor 5A (5HT5A), HTR5A (gene 3361) (UniProt P47898). The experiment can be described thus: NVS_GPCR_h5HT5A: NovaScreen (NVS) G Protein-Coupled Receptor Assay for human Serotonin, 5-Hydroxytryptamine Receptor 5A (5HT5A) (AID 2283251). The procedure, abridged: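 Cell-free radioligand displacement binding on HEK293-derived membrane protein, 1 h incubation, filter-based scintillation counting. Primary screen in duplicate at 25 uM, actives followed in concentration series; loss of signal fitted versus DMSO.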

Experiment [7] concerns the target guinea pig Opioid, Kappa 1 Receptor (OpiateK), OPRK1 (gene 100135587) (UniProt P41144). As to the kind of experiment: NVS_GPCR_gOpiateK: NovaScreen (NVS) G Protein-Coupled Receptor Assay for guinea pig Opioid, Kappa 1 Receptor (OpiateK) (AID 2283252).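 Note: radioligand displacement from kappa opioid receptor in guinea pig cerebellar membranes; active means reduced radioligand binding relative to DMSO.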 The procedure, abridged:
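Guinea pig cerebellar membranes were incubated with a radioligand for 2 h after compound addition; bound radioactivity was read by filter-based scintillation counting. Loss of specific binding relative to DMSO baseline defined activity; primary screen at 25 uM in duplicate.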

Experiment [8] addresses human Serotonin, 5-Hydroxytryptamine Receptor 6 (5HT6), HTR6 (gene 3362) (UniProt P50406). The experiment can be described thus: NVS_GPCR_h5HT6: NovaScreen (NVS) G Protein-Coupled Receptor Assay for human Serotonin, 5-Hydroxytryptamine Receptor 6 (5HT6) (AID 2283253). The procedure, abridged: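 Radioligand binding to 5HT6 in HEK293-derived membranes, cell-free, 1 h after dosing; bound ligand measured by filter-based scintillation counting. Primary screen in duplicate at 25 uM; actives retested in concentration series.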

Experiment [9] concerns the target human Adenosine A1 Receptor (AdoRA1), ADORA1 (gene 134) (UniProt P30542). As to the kind of experiment: NVS_GPCR_hAdoRA1: NovaScreen (NVS) G Protein-Coupled Receptor Assay for human Adenosine A1 Receptor (AdoRA1) (AID 2283254). The procedure, abridged: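 Radioligand binding was run on human cortical membranes, cell-free, with filter-based scintillation counting 1 h after dosing. The primary screen was duplicate at 25 uM, followed by concentration series. Signal loss versus DMSO was fitted positive-direction.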

The target of experiment [10] is human Serotonin, 5-Hydroxytryptamine Receptor 7 (5HT7), HTR7 (gene 3363) (UniProt P34969). As to the kind of experiment: NVS_GPCR_h5HT7: NovaScreen (NVS) G Protein-Coupled Receptor Assay for human Serotonin, 5-Hydroxytryptamine Receptor 7 (5HT7) (AID 2283255).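 Note: hits reduce specific radioligand binding relative to DMSO.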 The procedure, abridged: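 Radioligand displacement on membranes from CHO cells expressing human 5HT7, 1 h incubation, filter-based scintillation counting. Primary screen used a single 25 uM concentration in duplicate; actives were followed up in concentration series.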
Sequence of human Serotonin, 5-Hydroxytryptamine Receptor 7 (5HT7), HTR7 (gene 3363) (P34969 whole entry, looked up): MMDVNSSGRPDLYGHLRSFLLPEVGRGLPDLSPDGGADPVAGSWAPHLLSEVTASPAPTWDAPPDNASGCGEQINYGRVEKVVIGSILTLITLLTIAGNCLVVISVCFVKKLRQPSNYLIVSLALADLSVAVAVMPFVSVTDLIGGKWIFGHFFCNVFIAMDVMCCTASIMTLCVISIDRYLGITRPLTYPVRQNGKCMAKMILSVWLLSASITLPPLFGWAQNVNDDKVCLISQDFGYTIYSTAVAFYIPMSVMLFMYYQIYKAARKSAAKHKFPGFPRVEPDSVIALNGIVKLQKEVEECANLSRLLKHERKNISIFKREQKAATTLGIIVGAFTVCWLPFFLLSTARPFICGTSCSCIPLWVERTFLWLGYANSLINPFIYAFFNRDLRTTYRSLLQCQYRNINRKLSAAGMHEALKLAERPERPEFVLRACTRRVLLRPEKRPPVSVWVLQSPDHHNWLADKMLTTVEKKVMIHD

Experiment [11] concerns the target sheep Cyclooxygenase-1 (Cox1), PTGS1 (gene 443551) (UniProt P05979). As to the kind of experiment: NVS_ENZ_oCOX1: NovaScreen (NVS) Enzymatic Assay for sheep Cyclooxygenase-1 (Cox1) (AID 2283239).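 Note: actives reduce cyclooxygenase activity so potencies are for inhibitors.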 The procedure, abridged:
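Ovine seminal vesicle extract; absorbance (colorimetric) enzyme read-out at 0.66 h post-dose. Primary: single conc 25 uM, duplicate. Follow-up: concentration series on actives. Activity = signal loss vs DMSO baseline.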

Experiment [12] addresses sheep Cyclooxygenase-2 (Cox2), PTGS2 (gene 443460) (UniProt P79208). As to the kind of experiment: NVS_ENZ_oCOX2: NovaScreen (NVS) Enzymatic Assay for sheep Cyclooxygenase-2 (Cox2) (AID 2283231). The gist of the method: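 Enzyme from ovine placenta, cell-free; colorimetric absorbance read 0.66 hour after dosing, loss of signal vs DMSO. Screened in duplicate at 25 uM, then concentration-response up to 50 uM.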

In experiment [13] the target is rat Catechol-O-Methyl Transferase (COMT), Comt (gene 24267) (UniProt P22734). As to the kind of experiment: NVS_ENZ_rCOMT: NovaScreen (NVS) Enzymatic Assay for rat Catechol-O-Methyl Transferase (COMT) (AID 2283235). The gist of the method:
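Cell-free enzyme activity with protein extracted from rat dorsal striatum, measured by HPLC with absorbance detection. Compounds screened at 25 uM in duplicate; actives then run in concentration-response up to 50 uM, loss of signal versus DMSO.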

Experiment [14] has as its target human Adenosine A2a Receptor (AdoRA2a), ADORA2A (gene 135) (UniProt P29274). The experiment can be described thus: NVS_GPCR_hAdoRA2a: NovaScreen (NVS) G Protein-Coupled Receptor Assay for human Adenosine A2a Receptor (AdoRA2a) (AID 2283256). The gist of the method:
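Radioligand displacement on HEK293-derived membrane protein, cell-free; filter-based scintillation counting 1.5 hours after dosing, loss of signal vs DMSO. Single-point duplicate screen at 25 uM, actives retested in concentration series.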

Experiment [15] concerns the target guinea pig Leukotriene D4 Receptor (LTD4), CYSLTR1 (gene 100135514) (UniProt Q2NNR5). As to the kind of experiment: NVS_GPCR_gLTD4: NovaScreen (NVS) G Protein-Coupled Receptor Assay for guinea pig Leukotriene D4 Receptor (LTD4) (AID 2283248). The gist of the method: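 Radioligand displacement on guinea pig lung membranes, 1 h incubation, filtration and scintillation counting; DMSO as negative control. Duplicate 25 uM primary screen, then singleton concentration-response up to 50 uM.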

For experiment [16], the system named is bovine Angiotensin II Receptor Type 2 (AT2), gene 407157. As to the kind of experiment: NVS_GPCR_bAT2: NovaScreen (NVS) G Protein-Coupled Receptor Assay for bovine Angiotensin II Receptor Type 2 (AT2) (AID 2283240). The gist of the method:
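Radioligand displacement on bovine cerebellar membranes, 1 hour incubation, filter-based scintillation counting; loss of signal vs DMSO. Duplicate single-point screen at 25 uM, then concentration-response to 50 uM maximum.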

The subject of experiment [17] is bovine Histamine 1 Receptor (H1), gene 281231. The experiment can be described thus: NVS_GPCR_bH1: NovaScreen (NVS) G Protein-Coupled Receptor Assay for bovine Histamine 1 Receptor (H1) (AID 2283246). The gist of the method: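 Radioligand displacement on bovine cerebellar membranes, 1 h after dosing, filter-based scintillation read-out; loss of signal vs DMSO. Duplicate single-concentration screen at 25 uM, then concentration-response up to 50 uM for hits.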

Experiment [18] addresses Adenosine receptor A1 (Bos taurus) (UniProt P28190). The experiment can be described thus: NVS_GPCR_bAdoR_NonSelective: NovaScreen (NVS) G Protein-Coupled Receptor Assay for bovine Adenosine Receptor (AdoR), Non-selective Binding (AID 2283244). The gist of the method: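 Bovine striatal membranes, radioligand displacement binding, 1 h after dosing, filter-based scintillation counting. Screened in duplicate at 25 uM, then concentration-response up to 50 uM; loss of specific binding relative to DMSO.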

The subject of experiment [19] is guinea pig Leukotriene B4 Receptor (LTB4), gene 100379538. As to the kind of experiment: NVS_GPCR_gLTB4: NovaScreen (NVS) G Protein-Coupled Receptor Assay for guinea pig Leukotriene B4 Receptor (LTB4) (AID 2283247). The gist of the method:
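Radioligand displacement on guinea pig spleen membranes, filter-based scintillation counting 2 h after dosing. Primary duplicate single point at 25 uM; hits over threshold (e.g. 30% inhibition) run in concentration-response up to 50 uM, DMSO baseline.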

Records with an inconclusive call do not appear. Calls of active or inactive are those of the source. Rule for the calls: active = hit-call score of the fitted dose curve at least 0.9, where 1 is the maximum; inconclusive = response in the unintended direction; inactive = score below 0.9.

The AC50 is the concentration at which the activity in the assay is half-maximal.

Sequence of sheep Cyclooxygenase-1 (Cox1), PTGS1 (gene 443551) (P05979 whole entry, looked up): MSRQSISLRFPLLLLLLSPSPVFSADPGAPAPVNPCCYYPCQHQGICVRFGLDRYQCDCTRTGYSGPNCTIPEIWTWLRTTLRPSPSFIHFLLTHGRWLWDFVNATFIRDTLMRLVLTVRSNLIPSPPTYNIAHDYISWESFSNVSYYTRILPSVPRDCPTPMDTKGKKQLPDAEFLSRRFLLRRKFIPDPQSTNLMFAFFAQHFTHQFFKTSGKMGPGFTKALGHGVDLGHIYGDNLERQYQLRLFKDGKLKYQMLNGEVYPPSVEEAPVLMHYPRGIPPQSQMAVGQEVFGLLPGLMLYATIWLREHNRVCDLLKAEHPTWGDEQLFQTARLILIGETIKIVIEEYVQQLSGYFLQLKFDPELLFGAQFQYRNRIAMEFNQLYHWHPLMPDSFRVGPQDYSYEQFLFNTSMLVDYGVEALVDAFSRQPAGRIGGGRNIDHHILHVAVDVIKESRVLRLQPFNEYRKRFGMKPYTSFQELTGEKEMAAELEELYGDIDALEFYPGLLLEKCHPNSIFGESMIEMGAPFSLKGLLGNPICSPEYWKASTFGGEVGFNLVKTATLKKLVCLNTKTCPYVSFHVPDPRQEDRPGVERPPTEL
Sequence of human Serotonin, 5-Hydroxytryptamine Receptor 5A (5HT5A), HTR5A (gene 3361) (P47898 whole entry, looked up): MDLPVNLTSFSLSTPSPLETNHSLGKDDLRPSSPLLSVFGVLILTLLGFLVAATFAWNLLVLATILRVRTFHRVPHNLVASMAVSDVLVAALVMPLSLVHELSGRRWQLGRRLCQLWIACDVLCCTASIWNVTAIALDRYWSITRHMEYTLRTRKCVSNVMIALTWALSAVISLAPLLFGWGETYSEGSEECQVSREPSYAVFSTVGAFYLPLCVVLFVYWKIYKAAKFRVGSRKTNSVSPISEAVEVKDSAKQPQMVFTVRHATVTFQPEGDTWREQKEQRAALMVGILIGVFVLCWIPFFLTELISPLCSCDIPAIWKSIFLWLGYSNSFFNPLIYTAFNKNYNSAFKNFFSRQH
Sequence of human Serotonin, 5-Hydroxytryptamine Receptor 6 (5HT6), HTR6 (gene 3362) (P50406 whole entry, looked up): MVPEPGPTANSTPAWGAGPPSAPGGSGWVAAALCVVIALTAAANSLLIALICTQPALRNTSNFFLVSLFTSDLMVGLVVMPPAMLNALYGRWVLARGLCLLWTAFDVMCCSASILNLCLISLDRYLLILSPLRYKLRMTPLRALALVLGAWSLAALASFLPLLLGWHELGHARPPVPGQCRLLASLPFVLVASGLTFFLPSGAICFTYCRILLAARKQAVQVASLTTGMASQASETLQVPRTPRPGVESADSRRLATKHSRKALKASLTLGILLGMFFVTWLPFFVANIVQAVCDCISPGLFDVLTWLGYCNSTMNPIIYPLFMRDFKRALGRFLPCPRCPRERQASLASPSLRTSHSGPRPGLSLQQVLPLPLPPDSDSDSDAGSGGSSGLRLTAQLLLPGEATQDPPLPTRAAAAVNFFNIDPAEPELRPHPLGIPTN
Sequence of guinea pig Opioid, Kappa 1 Receptor (OpiateK), OPRK1 (gene 100135587) (P41144 whole entry, looked up): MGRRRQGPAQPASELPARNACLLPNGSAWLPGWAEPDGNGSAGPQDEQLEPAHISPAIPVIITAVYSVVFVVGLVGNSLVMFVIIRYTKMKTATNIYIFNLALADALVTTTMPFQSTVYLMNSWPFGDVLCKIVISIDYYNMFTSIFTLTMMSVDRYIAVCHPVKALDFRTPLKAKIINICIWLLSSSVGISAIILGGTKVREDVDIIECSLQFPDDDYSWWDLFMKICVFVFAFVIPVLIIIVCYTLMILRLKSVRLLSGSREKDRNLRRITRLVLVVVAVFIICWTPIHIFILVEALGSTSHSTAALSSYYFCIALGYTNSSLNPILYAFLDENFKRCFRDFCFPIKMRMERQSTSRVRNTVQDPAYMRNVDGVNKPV
Sequence of human Adenosine A1 Receptor (AdoRA1), ADORA1 (gene 134) (P30542 whole entry, looked up): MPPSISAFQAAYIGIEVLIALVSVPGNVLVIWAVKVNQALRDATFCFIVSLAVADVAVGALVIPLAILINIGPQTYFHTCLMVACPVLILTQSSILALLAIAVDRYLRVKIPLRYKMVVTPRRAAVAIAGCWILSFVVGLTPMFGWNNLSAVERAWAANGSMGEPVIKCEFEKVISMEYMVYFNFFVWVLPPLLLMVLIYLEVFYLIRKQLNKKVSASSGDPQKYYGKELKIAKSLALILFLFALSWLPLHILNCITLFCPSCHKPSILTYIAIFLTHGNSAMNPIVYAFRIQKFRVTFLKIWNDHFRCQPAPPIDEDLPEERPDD
Sequence of bovine Dopamine Receptor (DR), Non-selective Binding, DRD1 (gene 281125) (Q95136 whole entry, looked up): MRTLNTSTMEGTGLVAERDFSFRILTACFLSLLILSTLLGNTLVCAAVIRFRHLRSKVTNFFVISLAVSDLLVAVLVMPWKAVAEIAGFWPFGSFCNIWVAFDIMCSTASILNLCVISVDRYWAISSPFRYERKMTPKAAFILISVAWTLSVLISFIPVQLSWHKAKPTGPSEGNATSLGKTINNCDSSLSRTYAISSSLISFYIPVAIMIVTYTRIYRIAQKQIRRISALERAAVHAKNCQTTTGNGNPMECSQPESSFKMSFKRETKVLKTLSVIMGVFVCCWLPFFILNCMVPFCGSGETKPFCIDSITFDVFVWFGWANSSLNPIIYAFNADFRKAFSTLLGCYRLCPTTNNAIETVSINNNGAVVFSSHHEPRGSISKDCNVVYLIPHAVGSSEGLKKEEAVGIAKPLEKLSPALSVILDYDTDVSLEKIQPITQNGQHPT

For `CN(C)C(=O)C1(N2CCCCC2)CCN(CC[C@@]2(c3ccc(Cl)c(Cl)c3)CN(C(=O)c3ccccc3)CCO2)CC1`, the call in experiment [1] and in experiment [9] was inactive. For the same compound, the AC50 is 4.5 µM (active) in experiment [2]; 15.1 µM (active) in experiment [3]; 0.957 µM (active) in experiment [4]; 8.87 µM (active) in [5]; 15.7 µM (active) in [6]; 5.78 µM (active) in [7]. Also, the AC50 is 23.6 µM (active) in [8] and 3.39 µM (active) in experiment [10].

As to `CCCCCc1ccc(N)cc1`, the concentration at half-maximal activity (AC50) in [11] is 7.04 µM (active).

As for `CCCCCCCCOC(=O)c1cc(O)c(O)c(O)c1`, the concentration at half-maximal activity (AC50) is 18.3 µM (active) in experiment [12]; 2.54 µM (active) in experiment [13]; 25 µM (active) in [6]; 12.4 µM (active) in experiment [9]; 17 µM (active) in experiment [10]; 8.09 µM (active) in experiment [14]. In addition, the compound was called inactive in experiment [11].

As for `CCN(Cc1cccnc1)C(=O)c1cccc(Cl)c1[C@]1(C)C(=O)N(Cc2ccc(OC)cc2OC)c2ccc(Cl)cc21`, the outcome in experiment [1] and in [3] was inactive. The half-maximal activity concentration (AC50) was 9.32 µM (active) in [15]; 15.9 µM (active) in experiment [4]; 4.88 µM (active) in experiment [6]; 11.1 µM (active) in [7]; 6.41 µM (active) in experiment [10].

As for `O=C1c2ccccc2C(=O)N1CCc1noc(-c2ccc(CN3CCCCCC3)s2)n1`, the outcome in experiment [11], in [16], in [7] and in [9] was inactive. Also, the half-maximal activity concentration (AC50) is 14.6 µM (active) in experiment [2]; 12.1 µM (active) in experiment [17]; 2.4 µM (active) in experiment [4]; 4.5 µM (active) in experiment [5]; 8.12 µM (active) in experiment [10].

Take `O=CCCCC=O`: in experiment [12], the concentration at half-maximal activity (AC50) is 15.4 µM (active). For the same compound, in experiment [17], the compound was classed as inactive.

Regarding `CN(C)c1ccc(C(=C2C=CC(=[N+](C)C)C=C2)c2ccc(N(C)C)cc2)cc1`, the concentration at half-maximal activity (AC50) in [1] was 0.572 µM (active); in [18], 13.6 µM (active); in [3] it was 11.2 µM (active); in experiment [5] it was 5.05 µM (active); in experiment [6] it was 1.99 µM (active); in [7], 4.24 µM (active). Further, the concentration at half-maximal activity (AC50) is 13.9 µM (active) in experiment [8], 10.5 µM (active) in experiment [9] and 4.11 µM (active) in experiment [10].

On to `CC[C@H](NC(=O)c1cc(F)ccc1NS(=O)(=O)c1cccc2cccnc12)c1ccccc1`, for which the outcome in [11] and in experiment [15] was inactive. Further, the concentration at half-maximal activity (AC50) in experiment [19] is 0.206 µM (active); in experiment [8], 1.31 µM (active).

For `c1ccc2ccccc2c1`, in [1], the compound was called inactive.
